This passage reports Potency and outcome results from PubChem BioAssay (Tox21).

The structures appear in SMILES notation. Records with an inconclusive call do not appear. Unmarked numbers belong to inactive results. The source made the active and inactive calls. Unless noted, calls follow the shape of the dose curve; as a rule, active = well fitted curve in the direction sought with a large enough effect in the repeat runs; inconclusive = weak or mixed curves; inactive = no such curve, though single readings can be large; an effect the other way counts as inactive or inconclusive.

The nature of assay [1]: qHTS assay to identify small molecule antagonists of the thyroid receptor (TR) signaling pathway - cell viability counter screen (AID 743064). Also: nearly all actives have a fitted effect of over 50% in size. An outline of the steps: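 GH3.TRE-Luc cells, 4 h pre-plating; cpd + T3 1 nM final; 37 °C 23.5 h; CellTiter-Fluor 30 min; fluorescence read.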
A general note: qHTS replaces the single test concentration by a dilution series.

The nature of assay [2]: qHTS assay to identify small molecule antagonists of the estrogen receptor alpha (ER-alpha) signaling pathway - cell viability counter screen (AID 743074; calls by dose curve;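 also: HEK293 cells carrying ER-alpha-UAS-bla reporter stimulated with 17beta-estradiol; nearly all actives have a fitted effect of over 45% in size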).
Assay [3] is described as follows: qHTS assay to identify small molecule antagonists of the estrogen receptor alpha (ER-alpha) signaling pathway using the BG1 cell line - cell viability counter screen (AID 743081).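 Also: compound given together with 17beta-estradiol as the ER stimulus; series mostly up to about 70 µM; nearly all actives have a fitted effect of over 45% in size.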
For assay [4], the system named is thyroid hormone receptor (rat, GH3 cells). The experiment in a line: qHTS assay to identify small molecule agonists of the thyroid receptor (TR) signaling pathway (AID 743066; calls by dose curve).
Assay [5] deals with Aromatase (Homo sapiens) (UniProt P11511). The assay can be described thus: qHTS assay to identify aromatase inhibitors (AID 743083). Also: nearly all actives have a fitted effect of over 55% in size. Also: potency is read from the fitted curve at half-maximal effect.
Assay [6] deals with Estrogen receptor (Homo sapiens) (UniProt P03372). The assay can be described thus: qHTS assay to identify small molecule antagonists of the estrogen receptor alpha (ER-alpha) signaling pathway (AID 743069; active = well fitted curve in the direction sought with a large enough effect in the signal ratio in the repeat runs, not every such curve was filed as active; the % refers to the signal ratio). Put shortly: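 Beta-lactamase FRET fluorescence is read after 2 hr at room temperature with LiveBLAzer B/G substrate. Before that, ER-alpha-bla HEK293 cells sit 4 hr after plating, then receive compound plus 17beta-estradiol and incubate 18 hr at 37C.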

The target is the same in assay [7]. The assay can be described thus: qHTS assay to identify small molecule agonists of the estrogen receptor alpha (ER-alpha) signaling pathway (AID 743075; calls by dose curve;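 also: HEK293 GripTite cells with ER-alpha and UAS-driven beta-lactamase reporter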).
For assay [8] the target is unchanged. The experiment in a line: qHTS assay to identify small molecule agonists of the estrogen receptor alpha (ER-alpha) signaling pathway using the BG1 cell line (AID 743079). Also: nearly all actives have a fitted effect of over 20% in size. Also: potency is read from the fitted curve at half-maximal effect.
Assay [9] can be described thus: qHTS assay to identify small molecule antagonists of the estrogen receptor alpha (ER-alpha) signaling pathway using the BG1 cell line (AID 743080; calls by dose curve;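 also: BG1 cells stimulated with 17beta-estradiol alongside compound; nearly all actives have a fitted effect of over 25% in size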; also: potency is read from the fitted curve at half-maximal effect). Put shortly:
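BG1Luc4E2, endogenous ER-alpha, 4xERE-luc; 5 d charcoal-stripped FBS, phenol red free; 24 h plating; cpd + 17beta-estradiol 21.5 h, 37 C/5% CO2; CellTiter-Fluor viability 30 min, then ONE-Glo luciferase 30 min RT.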

Assay [10] is described as follows: qHTS assay to identify small molecule antagonists of the thyroid receptor (TR) signaling pathway (AID 743065). Also: series mostly up to about 70 µM; nearly all actives have a fitted effect of over 55% in size. An outline of the steps:
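GH3.TRE-Luc rat pituitary cells (two TREs driving luciferase) were dosed with compound, then stimulated with 1 nM T3 (final) for 23.5 h at 37 C. ONE-Glo luminescence was the read-out, with CellTiter-Fluor fluorescence as the cytotoxicity counter-screen.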

Sequence of Aromatase (Homo sapiens) (P11511 whole entry, looked up): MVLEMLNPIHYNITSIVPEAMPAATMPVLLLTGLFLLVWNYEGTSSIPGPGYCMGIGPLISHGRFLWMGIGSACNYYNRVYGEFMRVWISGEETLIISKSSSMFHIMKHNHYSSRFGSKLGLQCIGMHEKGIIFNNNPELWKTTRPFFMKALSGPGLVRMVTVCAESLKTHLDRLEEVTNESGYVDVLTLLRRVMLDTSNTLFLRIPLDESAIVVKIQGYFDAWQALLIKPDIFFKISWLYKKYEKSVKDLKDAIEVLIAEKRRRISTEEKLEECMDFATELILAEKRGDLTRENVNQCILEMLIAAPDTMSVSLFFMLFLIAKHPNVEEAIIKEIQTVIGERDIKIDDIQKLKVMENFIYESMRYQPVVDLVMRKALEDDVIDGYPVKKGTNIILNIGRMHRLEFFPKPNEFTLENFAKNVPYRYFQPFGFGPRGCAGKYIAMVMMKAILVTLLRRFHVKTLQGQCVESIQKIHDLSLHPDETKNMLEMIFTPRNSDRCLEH
Sequence of Estrogen receptor (Homo sapiens) (P03372 whole entry, looked up): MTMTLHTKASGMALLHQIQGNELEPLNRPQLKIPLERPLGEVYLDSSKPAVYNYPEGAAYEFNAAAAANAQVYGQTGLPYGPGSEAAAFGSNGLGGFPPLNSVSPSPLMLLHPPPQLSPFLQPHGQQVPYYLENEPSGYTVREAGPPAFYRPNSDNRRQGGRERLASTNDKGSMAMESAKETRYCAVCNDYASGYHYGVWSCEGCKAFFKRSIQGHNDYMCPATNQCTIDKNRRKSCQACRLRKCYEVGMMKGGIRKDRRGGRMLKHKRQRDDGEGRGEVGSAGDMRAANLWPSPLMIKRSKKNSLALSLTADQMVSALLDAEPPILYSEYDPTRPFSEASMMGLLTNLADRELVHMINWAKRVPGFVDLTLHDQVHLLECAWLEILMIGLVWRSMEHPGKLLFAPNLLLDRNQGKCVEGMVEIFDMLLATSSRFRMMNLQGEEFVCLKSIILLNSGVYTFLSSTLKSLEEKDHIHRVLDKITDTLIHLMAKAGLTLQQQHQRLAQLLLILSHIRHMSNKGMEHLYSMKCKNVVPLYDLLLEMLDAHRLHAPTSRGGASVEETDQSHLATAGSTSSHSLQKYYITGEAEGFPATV

With `O=P(O)(O)OP(=O)(O)O`, the Potency result in [1] was “inactive”. For the same compound, the result in assay [2] and in assay [3] was inactive.

For the compound `OC[C@H](Cc1cccc(O)c1)[C@H](CO)Cc1cccc(O)c1`, the Potency result in assay [1] and in [5] was “inactive” throughout. Further, the compound was classed as inactive in [4], in [2] and in assay [3].

On to `CCCC/C=C/C=C\C=O`, for which the Potency entry in assay [1], in assay [8], in assay [9] and in [5] was “inactive” in each case. Further, the call in assay [4], in assay [6], in assay [2], in [7] and in assay [3] was inactive.

As to `Cc1ccc(S(=O)(=O)O)c(C)c1`, the Potency entry in assay [1], in [8], in assay [9] and in [5] was “inactive” in each case. Also, the outcome in assay [6], in assay [2], in assay [7] and in assay [3] was inactive.

Take `CC(=O)c1sc(C)nc1C`: the Potency result in [1], in assay [10] and in assay [5] was “inactive” throughout. Besides, the compound was classed as inactive in assay [4], in assay [2] and in [3].

In the case of `O=C(Nc1ccc(Cl)c(Cl)c1)C1CC1`, the Potency entry in assay [1] and in assay [5] was “inactive” throughout. Besides, the outcome in [4], in assay [6], in assay [7] and in assay [3] was inactive. Further, the Potency in [9] was 21.1 µM (active).

With `Cc1cc(Cl)c(C)cc1Cl`, the Potency entry in assay [1] and in [5] was “inactive” each time. The compound was classed as inactive in assay [2] and in assay [3].

Consider `C=CCCCCCCCCCCCC`, for which the Potency entry in assay [1], in [10] and in assay [5] was “inactive” in each case. Moreover, the compound was called inactive in [4] and in assay [3].

For the compound `FC(F)(F)c1ccccc1-n1ccnc1`, the Potency result in assay [1] and in assay [10] was “inactive” in each case. Further, the outcome in [4], in assay [2] and in [3] was inactive. The Potency in [5] was 6.68 µM (active).

As for `COC(=O)[C@@H]1[C@H]2C[C@H]3c4[nH]c5ccccc5c4CCN3C[C@@H]2CC[C@@H]1O`, the Potency result in [1], in assay [8], in assay [9] and in assay [5] was “inactive” throughout. Moreover, the outcome in assay [4], in assay [6], in assay [2], in assay [7] and in [3] was inactive.

For the compound `CC1=CCC(C(C)C)=CC1`, the Potency entry in assay [1], in assay [8] and in assay [5] was “inactive” each time. In addition, the result in [6], in assay [2], in assay [7] and in assay [3] was inactive.

As to `C=COCCOCCOCCOC=C`, the Potency entry in assay [1], in assay [10] and in assay [5] was “inactive” each time. Moreover, the outcome in assay [4], in [2] and in assay [3] was inactive.

As to `CC1(CO)CN(c2ccccc2)NC1=O` (stereo not drawn), the Potency entry in [1] and in assay [5] was “inactive” throughout. Further, the compound was called inactive in assay [4], in assay [2] and in assay [3].

For `CCCCCCCCCCl`, the Potency entry in [1], in assay [10] and in [5] was “inactive” throughout. In addition, the compound was called inactive in assay [4], in assay [2] and in [3].

Consider `CC(COC(C)(C)C)OCCCO` (stereo not drawn), for which the Potency result in assay [1], in [10] and in [5] was “inactive” in each case. Besides, the compound was classed as inactive in assay [2] and in assay [3].

As for `OCCN(CCO)c1cccc(Cl)c1`, the Potency result in assay [1], in assay [10] and in assay [5] was “inactive” each time. Besides, the compound was classed as inactive in [4], in assay [2] and in assay [3].

As to `c1ccc2c(c1)ccc1c3ccccc3ccc21`, the Potency entry in [1], in assay [10] and in assay [5] was “inactive” throughout. In addition, the outcome in assay [4], in assay [2] and in [3] was inactive.

`O=C(c1ccc(O)cc1)c1ccc(O)c(O)c1O`: the Potency result in assay [1], in assay [10] and in assay [5] was “inactive” in each case. The compound was classed as inactive in [4] and in [3].

Turning to `Cc1cc(NC(=O)C2=C(O)c3ccccc3S(=O)(=O)N2C)no1`, the Potency result in assay [1], in [10] and in [5] was “inactive” throughout. Besides, the outcome in assay [4] and in assay [3] was inactive.

Turning to `C[C@@H](Oc1ccc(CNC(=O)c2cccnc2Oc2ccc3c(c2)OCO3)c(F)c1)C(=O)O`, the Potency result in assay [10], in assay [8], in assay [9] and in assay [5] was “inactive” each time. The compound was called inactive in assay [4], in [6], in assay [2], in assay [7] and in assay [3].

For the compound `ClCCCl`, the Potency entry in [10], in assay [8], in [9] and in assay [5] was “inactive” each time. For the same compound, the compound was classed as inactive in [4], in assay [6], in assay [2], in assay [7] and in assay [3].

With `CCC(C)NC(N)=O` (stereo not drawn), the Potency result in [10], in assay [8] and in [5] was “inactive” throughout. Further, the call in [4], in assay [6], in assay [2], in assay [7] and in assay [3] was inactive.

With `CC(C)(C)NC(N)=O`, the Potency entry in assay [10], in assay [8] and in [5] was “inactive” each time. The compound was classed as inactive in assay [4], in [6], in assay [2], in assay [7] and in assay [3].

Take `CCN(C)C(=O)Oc1cccc([C@H](C)N(C)C)c1`: the Potency entry in [10], in assay [8], in [9] and in assay [5] was “inactive” in each case. The compound was classed as inactive in assay [4], in [6], in assay [2], in [7] and in [3].

As for `CCCCCCCCSCC`, the Potency entry in assay [10], in assay [8], in assay [9] and in assay [5] was “inactive” in each case. Further, the compound was classed as inactive in [4], in [6], in [2], in [7] and in [3].

Take `C=C(C)C(=O)OCCNC(C)(C)C`: the Potency result in [1] and in assay [5] was “inactive” throughout. For the same compound, the result in [2] and in assay [3] was inactive.

On to `Cc1cc2cc3c(C)cc(=O)oc3c(C)c2o1`, for which the Potency entry in assay [10], in assay [8] and in assay [5] was “inactive” each time. In addition, the compound was classed as inactive in assay [4], in [2], in assay [7] and in assay [3].

With `CC(C)NCC(O)COc1ccc(COCCOC(C)C)cc1` (stereo not drawn), the Potency result in assay [10] and in assay [8] was “inactive” each time. For the same compound, the compound was called inactive in assay [4], in assay [6], in assay [2], in assay [7] and in assay [3].

For `CC(=O)c1ccc2c(c1)Cc1ccccc1-2`, the Potency result in assay [10] and in [5] was “inactive” each time. Further, the compound was classed as inactive in assay [4], in [6], in assay [2] and in [3]. In addition, the Potency in assay [8] was 24.4 µM (active).

`CCCCCCN`: the Potency result in assay [10], in [8] and in [5] was “inactive” in each case. Also, the outcome in assay [4], in [6], in assay [2], in assay [7] and in assay [3] was inactive.

As for `Cc1cccc(C)c1OCC(C)N` (stereo not drawn), the Potency result in assay [10], in assay [8], in [9] and in assay [5] was “inactive” each time. Also, the result in assay [4], in assay [6], in assay [2], in assay [7] and in assay [3] was inactive.

For the compound `O=C1c2ccccc2C(=O)C1c1ccccc1`, the Potency entry in assay [10], in assay [8], in assay [9] and in assay [5] was “inactive” each time. The compound was called inactive in assay [4], in assay [6], in [2], in [7] and in assay [3].

Consider `CNS(=O)(=O)CCc1ccc2[nH]cc(C3CCN(C)CC3)c2c1`, for which the Potency entry in assay [10], in assay [8], in assay [9] and in assay [5] was “inactive” throughout. Also, the result in assay [4], in assay [6], in assay [7] and in assay [3] was inactive.

For the compound `O=C1CCCC(=O)O1`, the Potency result in [10], in assay [8] and in assay [5] was “inactive” each time. Also, the compound was classed as inactive in assay [4], in assay [6], in assay [7] and in assay [3].

With `CCCOC(=O)C(C)O` (stereo not drawn), the Potency result in [10], in assay [8] and in [9] was “inactive” in each case. Besides, the compound was classed as inactive in [4], in assay [6], in assay [2], in [7] and in [3].

For the compound `O=C(O)c1ccc(Cl)cc1Cl`, the Potency entry in assay [10] and in assay [5] was “inactive” throughout. Also, the result in assay [4], in assay [6], in assay [2], in assay [7] and in [3] was inactive.

In the case of `On1nnc2ccccc21`, the Potency result in assay [10], in assay [8], in assay [9] and in [5] was “inactive” in each case. Further, the compound was called inactive in assay [4], in [6], in [7] and in [3].

Consider `Cc1cccc2nccnc12`, for which the Potency entry in [10], in assay [9] and in [5] was “inactive” in each case. The result in assay [4], in [6], in [2], in [7] and in [3] was inactive.

As to `COc1ccc2c(c1)C(=O)N(CCc1ccc(S(=O)(=O)NC(=O)NC3CCCCC3)cc1)C(=O)C2(C)C`, the Potency entry in [10], in assay [8], in [9] and in assay [5] was “inactive” each time. Also, the outcome in assay [4], in [6], in assay [2] and in [7] was inactive.

As for `Nc1ccc([N+](=O)[O-])c(N)c1`, the Potency result in assay [10] and in assay [5] was “inactive” in each case. For the same compound, the call in assay [4], in [6] and in assay [7] was inactive.

Take `O=C(CS(=O)Cc1ccco1)NC/C=C\COc1cc(CN2CCCCC2)ccn1` (stereo not drawn): the Potency result in assay [10], in [8] and in assay [5] was “inactive” in each case. Further, the outcome in [4], in [6], in assay [2], in [7] and in assay [3] was inactive.
